Where a name gives a salt, the structure may show the parent alone.
Legend:
Details in all cases: treatment time: 24 h
A549-ACTB-RAB5A [1] = experiment: lowest phenotypically active concentration; higher = less potent
Procedure, shortened: (§1)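 Four wells per concentration (0.3, 1, 3 or 9 µM) were treated for 24 h in each of fifteen gene-edited reporter lines from A549, HepG2 and WPMY1 cells, then imaged live. After normalising live-cell features to solvent control wells, deviation was defined as ≥3 of 4 wells lying past the 95th percentile of control Euclidean distances. Reproducibility was defined as a median replicate Pearson correlation above the 95th percentile of non-replicates. Both had to hold for phenotypic activity.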

A549-CANX-COX4 [2] = experiment: as above
Procedure, shortened: as §1

A549-GM130-SQSTM1 [3] = experiment: as above
Procedure, shortened: as §1

A549-TP53BP1-CLTA [4] = experiment: as above
Procedure, shortened: as §1

A549-TUBA1B-RELA [5] = experiment: as above
Procedure, shortened: as §1

HepG2-TP53BP1-CLTA [6] = experiment: as above
Procedure, shortened: as §1

A549-ACTB-RAB5A [7] = experiment: phenotypically active (imaging signature differs from DMSO and reproducible) at any of 0.3-9 uM (binary (1 = active, 0 = inactive)); higher = active
Procedure, shortened: as §1

A549-CANX-COX4 [8] = experiment: as above
Procedure, shortened: as §1

A549-GM130-SQSTM1 [9] = experiment: as above
Procedure, shortened: as §1

A549-TP53BP1-CLTA [10] = experiment: as above
Procedure, shortened: as §1

A549-TUBA1B-RELA [11] = experiment: as above
Procedure, shortened: as §1

HepG2-ACTB-RAB5A = experiment: as above
Procedure, shortened: as §1

HepG2-CANX-COX4 = experiment: as above
Procedure, shortened: as §1

HepG2-GM130-SQSTM1 = experiment: as above
Procedure, shortened: as §1

HepG2-TP53BP1-CLTA [12] = experiment: as above
Procedure, shortened: as §1

HepG2-TUBA1B-RELA = experiment: as above
Procedure, shortened: as §1

WPMY1-CANX-COX4 = experiment: as above
Procedure, shortened: as §1

WPMY1-GM130-SQSTM1 = experiment: as above
Procedure, shortened: as §1

WPMY1-TP53BP1-CLTA = experiment: as above
Procedure, shortened: as §1

WPMY1-TUBA1B-RELA = experiment: as above
Procedure, shortened: as §1

CCN(CC)c1ccc(/C=N/NC(=O)c2ccncc2)c(O)c1
1 µM: lowest phenotypically active concentration (A549-CANX-COX4 [2]) | lowest phenotypically active concentration (A549-GM130-SQSTM1 [3]) | lowest phenotypically active concentration (A549-TP53BP1-CLTA [4]) | lowest phenotypically active concentration (A549-TUBA1B-RELA [5])
active: phenotypically active (A549-ACTB-RAB5A [7]) 1 | phenotypically active (A549-CANX-COX4 [8]) 1 | phenotypically active (A549-GM130-SQSTM1 [9]) 1 | phenotypically active (A549-TP53BP1-CLTA [10]) 1 | phenotypically active (A549-TUBA1B-RELA [11]) 1 | phenotypically active (HepG2-ACTB-RAB5A) 1 | phenotypically active (HepG2-CANX-COX4) 1 | phenotypically active (HepG2-GM130-SQSTM1) 1 | phenotypically active (HepG2-TP53BP1-CLTA [12]) 1 | phenotypically active (HepG2-TUBA1B-RELA) 1 | phenotypically active (WPMY1-CANX-COX4) 1 | phenotypically active (WPMY1-GM130-SQSTM1) 1 | phenotypically active (WPMY1-TP53BP1-CLTA) 1 | phenotypically active (WPMY1-TUBA1B-RELA) 1
≤ 0.3 µM: lowest phenotypically active concentration (A549-ACTB-RAB5A [1]) | lowest phenotypically active concentration (HepG2-TP53BP1-CLTA [6])

COc1ccccc1-c1c[nH]c2ncc(-c3cncc(C(=O)N(C)C)c3)cc12
≤ 0.3 µM: lowest phenotypically active concentration (A549-ACTB-RAB5A [1]) | lowest phenotypically active concentration (A549-GM130-SQSTM1 [3]) | lowest phenotypically active concentration (A549-TP53BP1-CLTA [4]) | lowest phenotypically active concentration (A549-TUBA1B-RELA [5]) | lowest phenotypically active concentration (HepG2-TP53BP1-CLTA [6])
1 µM: lowest phenotypically active concentration (A549-CANX-COX4 [2])
active: phenotypically active (A549-ACTB-RAB5A [7]) 1 | phenotypically active (A549-CANX-COX4 [8]) 1 | phenotypically active (A549-GM130-SQSTM1 [9]) 1 | phenotypically active (A549-TP53BP1-CLTA [10]) 1 | phenotypically active (A549-TUBA1B-RELA [11]) 1 | phenotypically active (HepG2-ACTB-RAB5A) 1 | phenotypically active (HepG2-CANX-COX4) 1 | phenotypically active (HepG2-GM130-SQSTM1) 1 | phenotypically active (HepG2-TP53BP1-CLTA [12]) 1 | phenotypically active (HepG2-TUBA1B-RELA) 1 | phenotypically active (WPMY1-CANX-COX4) 1 | phenotypically active (WPMY1-GM130-SQSTM1) 1 | phenotypically active (WPMY1-TP53BP1-CLTA) 1 | phenotypically active (WPMY1-TUBA1B-RELA) 1

COc1ccc(C[C@H](N)C(=O)N[C@H]2[C@@H](O)[C@H](n3cnc4c(N(C)C)ncnc43)O[C@@H]2CO)cc1 [Puromycin dihydrochloride]
≤ 0.3 µM: lowest phenotypically active concentration (A549-ACTB-RAB5A [1]) | lowest phenotypically active concentration (HepG2-TP53BP1-CLTA [6])
1 µM: lowest phenotypically active concentration (A549-CANX-COX4 [2]) | lowest phenotypically active concentration (A549-GM130-SQSTM1 [3]) | lowest phenotypically active concentration (A549-TP53BP1-CLTA [4]) | lowest phenotypically active concentration (A549-TUBA1B-RELA [5])
active: phenotypically active (A549-ACTB-RAB5A [7]) 1 | phenotypically active (A549-CANX-COX4 [8]) 1 | phenotypically active (A549-GM130-SQSTM1 [9]) 1 | phenotypically active (A549-TP53BP1-CLTA [10]) 1 | phenotypically active (A549-TUBA1B-RELA [11]) 1 | phenotypically active (HepG2-ACTB-RAB5A) 1 | phenotypically active (HepG2-CANX-COX4) 1 | phenotypically active (HepG2-GM130-SQSTM1) 1 | phenotypically active (HepG2-TP53BP1-CLTA [12]) 1 | phenotypically active (HepG2-TUBA1B-RELA) 1 | phenotypically active (WPMY1-CANX-COX4) 1 | phenotypically active (WPMY1-GM130-SQSTM1) 1 | phenotypically active (WPMY1-TP53BP1-CLTA) 1 | phenotypically active (WPMY1-TUBA1B-RELA) 1

O=C(CCCc1ccc(-c2ccccc2F)cc1)Nc1ccc(O)cc1
1 µM: lowest phenotypically active concentration (A549-ACTB-RAB5A [1]) | lowest phenotypically active concentration (A549-CANX-COX4 [2]) | lowest phenotypically active concentration (A549-GM130-SQSTM1 [3]) | lowest phenotypically active concentration (A549-TP53BP1-CLTA [4]) | lowest phenotypically active concentration (A549-TUBA1B-RELA [5])
active: phenotypically active (A549-ACTB-RAB5A [7]) 1 | phenotypically active (A549-CANX-COX4 [8]) 1 | phenotypically active (A549-GM130-SQSTM1 [9]) 1 | phenotypically active (A549-TP53BP1-CLTA [10]) 1 | phenotypically active (A549-TUBA1B-RELA [11]) 1 | phenotypically active (HepG2-ACTB-RAB5A) 1 | phenotypically active (HepG2-CANX-COX4) 1 | phenotypically active (HepG2-GM130-SQSTM1) 1 | phenotypically active (HepG2-TP53BP1-CLTA [12]) 1 | phenotypically active (HepG2-TUBA1B-RELA) 1 | phenotypically active (WPMY1-CANX-COX4) 1 | phenotypically active (WPMY1-GM130-SQSTM1) 1 | phenotypically active (WPMY1-TP53BP1-CLTA) 1 | phenotypically active (WPMY1-TUBA1B-RELA) 1
9 µM: lowest phenotypically active concentration (HepG2-TP53BP1-CLTA [6])

O=C(NCc1cccc(O)c1)Nc1nc(-c2ccncc2)cs1 [RKI 1447 dihydrochloride]
≤ 0.3 µM: lowest phenotypically active concentration (A549-ACTB-RAB5A [1]) | lowest phenotypically active concentration (A549-CANX-COX4 [2]) | lowest phenotypically active concentration (A549-GM130-SQSTM1 [3]) | lowest phenotypically active concentration (A549-TP53BP1-CLTA [4]) | lowest phenotypically active concentration (A549-TUBA1B-RELA [5]) | lowest phenotypically active concentration (HepG2-TP53BP1-CLTA [6])
active: phenotypically active (A549-ACTB-RAB5A [7]) 1 | phenotypically active (A549-CANX-COX4 [8]) 1 | phenotypically active (A549-GM130-SQSTM1 [9]) 1 | phenotypically active (A549-TP53BP1-CLTA [10]) 1 | phenotypically active (A549-TUBA1B-RELA [11]) 1 | phenotypically active (HepG2-ACTB-RAB5A) 1 | phenotypically active (HepG2-CANX-COX4) 1 | phenotypically active (HepG2-GM130-SQSTM1) 1 | phenotypically active (HepG2-TP53BP1-CLTA [12]) 1 | phenotypically active (HepG2-TUBA1B-RELA) 1 | phenotypically active (WPMY1-CANX-COX4) 1 | phenotypically active (WPMY1-GM130-SQSTM1) 1 | phenotypically active (WPMY1-TP53BP1-CLTA) 1 | phenotypically active (WPMY1-TUBA1B-RELA) 1
